{"source": "PubChem BioAssay AID618", "about": "(Sanford-Burnham Center for Chemical Genomics, 2007)", "note": "About 540 (0.62%) of roughly 87,000 compounds were called active. The rule behind the calls is not given here. The entries come from a sample that favours actives as a whole. Results with a measured potency or affinity are listed apart."}
{"assay": "MT1-MMP gene expression reporter suppression – cell-based, luciferase reporter, luminescence (AID 618);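 note: actives suppress MT1-MMP promoter-driven transcription so potencies describe inhibitors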", "settings": "MT1-MMP promoter luciferase reporter cells"}
{"smiles": "O=C(Cn1nc(C(=O)O)c2ccccc2c1=O)NCCC1=CCCCC1", "outcome": "inactive"}
{"smiles": "CN(C1=NC(=O)C(CC(=O)Nc2ccc(Br)cc2)S1)c1ccc(O)cc1", "note": "(centres undefined)", "outcome": "inactive"}
{"smiles": "CCOC(=O)c1cc(C)n(CCc2ccccc2)c1C", "outcome": "inactive"}
{"smiles": "Cc1cccc(NC(=O)CCc2ccc(C)o2)c1", "outcome": "inactive"}
{"smiles": "COc1ccc(OC)c(Nc2cc(C)nc3ccccc23)c1", "outcome": "inactive"}
{"smiles": "CCOC(=O)c1[nH]c(C)c(C(=O)Nc2ccc(C)cc2C)c1C", "outcome": "inactive"}
{"smiles": "Cc1ccc(S(=O)(=O)NC(=O)Nc2c(C)n(C)n(-c3ccccc3)c2=O)cc1", "outcome": "inactive"}
{"smiles": "Cc1ccc(C(=O)Nc2ccccc2OC(F)F)cc1", "outcome": "inactive"}
{"smiles": "CCOc1ccc(-c2cc(CCCC(=O)NCCc3ccc(OC)c(OC)c3OC)no2)cc1", "outcome": "inactive"}
{"smiles": "CCOC(=O)c1[nH]c2ccc(F)cc2c1NC(=O)C1=COCCO1", "outcome": "inactive"}
{"smiles": "O=C(NC1=NCCS1)C1COc2ccccc2O1", "note": "(centres undefined)", "outcome": "active"}
{"smiles": "CCCCCc1ccc(-c2ccc(=O)[nH]n2)cc1", "outcome": "inactive"}
{"smiles": "CC1(C)CC(=O)C2=C(C1)Nc1ncnn1C2c1ccccn1", "note": "(centres undefined)", "outcome": "inactive"}
{"smiles": "COc1cc2nc(C)sc2cc1SC", "outcome": "inactive"}
{"smiles": "CCOC(=O)N1CCN(C(=O)c2ccc(CS(=O)(=O)c3ccc(OC)cc3)o2)CC1", "outcome": "inactive"}
{"smiles": "O=C1CC(c2ccc(S(=O)(=O)N3CCCCC3)cc2)CN1", "note": "(centres undefined)", "outcome": "inactive"}
{"smiles": "O=C(CCC(=O)c1ccc(F)cc1)Nc1cccnc1", "outcome": "inactive"}
{"smiles": "CC1=C/C(=N\\OS(=O)(=O)c2ccccc2)C=CC1=O", "outcome": "inactive"}
{"smiles": "CCOC(=O)c1c(C)c(C(=O)Nc2ccc3c(c2)OCO3)c(C)n1C", "outcome": "inactive"}
{"smiles": "Cc1cc(C(=O)CSc2nc3ccc(Cl)cc3[nH]2)c(C)n1CC1CCCO1", "note": "(centres undefined)", "outcome": "inactive"}
{"smiles": "c1ccc(-c2noc(-c3cccc4ccccc34)n2)nc1", "outcome": "active"}
{"smiles": "CCOC(=O)c1cnc(SCC(=O)c2ccc(C)cc2)nc1N", "outcome": "inactive"}
{"smiles": "O=c1/c(=C\\c2ccc3c(c2)OCO3)sc2n1CCCN=2", "outcome": "inactive"}
{"smiles": "CCN(CC)c1ccc2cc(C(=O)Nc3ccc(-n4cnnn4)c(OC)c3)c(=O)oc2c1", "outcome": "inactive"}
{"smiles": "CC(=O)Nc1ccc(NC(=O)c2ccccc2C)cc1", "outcome": "inactive"}
{"smiles": "CC1=CC(C)(C)N2C(=O)C3(C(C#N)=C(N)Oc4cc(O)ccc43)c3c(C)c(C)cc1c32", "note": "(centres undefined)", "outcome": "inactive"}
{"smiles": "Cc1nc2cc(-c3cccc(F)c3)nn2c(C)c1CCC(=O)N1CCN(c2ccccn2)CC1", "outcome": "inactive"}
{"smiles": "Cc1cccc2cc(CN(Cc3cccs3)C3(c4nnnn4C4CCCC4)CCCC3)c(=O)[nH]c12", "outcome": "inactive"}
{"smiles": "Cc1cc(Oc2ccc(C(C)(C)C)cc2)nc(N2CCOCC2)n1", "outcome": "inactive"}
{"smiles": "CN=c1scc(C)n1/N=C/c1ccc(O)cc1O", "outcome": "active"}
{"smiles": "COc1ccc(N/C=C\\C(=O)c2ccc3c(c2)OCO3)cc1", "outcome": "inactive"}
{"smiles": "Cc1ccc2oc(-c3ccco3)nc2c1", "outcome": "inactive"}
{"smiles": "CCOc1cc(N2CCOCC2)c(OCC)cc1NS(=O)(=O)c1ccc(Cl)s1", "outcome": "active"}
{"smiles": "CCOP(=O)(c1ccccc1Cl)C1(O)CCCCC1", "note": "(centres undefined)", "outcome": "inactive"}
